Measurements taken from PubChem BioAssay AID1851 (National Center for Advancing Translational Sciences (NCATS), 2009).
Several values for one entry are separate records, joined by “and”; a condition that tells them apart may be missing. Identical values can stand only once. The whole screen tested about 16,000 compounds, of which about 5,700 (36%) were called active. About 24% were inconclusive and are not listed. Calls follow the shape of the dose curve; as a rule, active = well fitted curve in the direction sought with a large enough effect; inconclusive = small, poorly fitted or top-dose-only effect, or effect the other way; inactive = no such curve, though single readings can be large or run the other way. Some of the results follow.

The molecules below were run against Cytochrome P450 1A2 (Homo sapiens) (UniProt P05177) (assay: Cytochrome panel assay with activity outcomes). Conditions: recombinant CYP, pro-luciferin dealkylation, luminescence, p450-cyp1a2; series mostly up to 57.1 µM; activity, negative = inhibition: at the top concentration.
% is scaled to controls: 0 for no effect and ±100 for the full control effect.

Cytochrome P450 1A2 (Homo sapiens), sequence (P05177 whole entry, looked up): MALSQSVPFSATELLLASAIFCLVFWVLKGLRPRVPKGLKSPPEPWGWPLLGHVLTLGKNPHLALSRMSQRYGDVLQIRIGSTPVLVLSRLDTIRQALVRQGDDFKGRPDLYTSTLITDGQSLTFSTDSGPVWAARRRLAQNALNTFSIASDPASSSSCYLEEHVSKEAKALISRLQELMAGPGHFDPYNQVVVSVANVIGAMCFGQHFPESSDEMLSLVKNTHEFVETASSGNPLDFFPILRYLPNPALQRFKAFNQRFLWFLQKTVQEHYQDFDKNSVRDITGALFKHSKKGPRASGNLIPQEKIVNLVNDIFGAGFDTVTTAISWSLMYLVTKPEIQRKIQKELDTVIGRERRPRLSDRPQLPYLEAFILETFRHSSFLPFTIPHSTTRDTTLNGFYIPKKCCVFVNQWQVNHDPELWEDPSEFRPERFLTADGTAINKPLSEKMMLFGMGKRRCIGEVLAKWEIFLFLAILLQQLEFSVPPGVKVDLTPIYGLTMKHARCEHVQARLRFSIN

| SMILES | activity, negative = inhibition | AC50 |
| --- | --- | --- |
| Cc1cc(/C=N/n2cnnc2)c(C)n1-c1ccc(OCc2ccccc2F)cc1 |  | 12.6 µM (active) |
| CS(=O)(=O)Nc1cccc(-c2cncnc2NCc2ccccc2)c1 |  | 25.1 µM (active) |
| COCCn1c(=O)c(-c2cn(C)c3ccccc23)nc2cnc(OCc3ccccc3)nc21 |  | 5.01 µM (active) |
| COc1ccc(Oc2ncc3nc(C)c(=O)n(-c4ccc(OC)cc4)c3n2)cc1 |  | 15.8 µM (active) |
| COc1ccccc1NC(=O)c1sc2ncn(Cc3ccccc3C)c(=O)c2c1C |  | 3.16 µM (active) |
| CCOc1ccc(-c2cc(CCCC(=O)NCCc3ccc(OC)c(OC)c3OC)no2)cc1 |  | 0.0631 µM (active) |
| COCCn1c(=O)c(-c2cccs2)nc2cnc(Oc3ccc(OC)cc3)nc21 |  | 2.51 µM (active) |
| C/C(=N\[N+](C)(C)C)c1ccc(C)c(C)c1 | -16.9% [at 2.29 µM] (inactive) |  |
| NCCS |  | inactive |
| CN1CCN(c2ncc3nc(-c4cn(C)c5ccccc45)c(=O)n(CCC#N)c3n2)CC1 |  | 15.8 µM (active) |
| O=C(c1ccco1)N(CCC(c1ccccc1)c1ccco1)Cc1ccco1 (stereo unspecified) |  | 14.1 µM (active) |
| O=c1c(-c2ccc(F)cc2)nc2cnc(N3CCNCC3)nc2n1Cc1ccc(F)cc1 |  | 15.8 µM (active) |
| COc1cccc(Cn2c(=O)c(-c3cccc(C#N)c3)nc3cnc(N4CCN(C)CC4)nc32)c1 | -4.7% (inactive) |  |
| COc1ccc(S(=O)(=O)Nc2ccc(S(=O)(=O)N3CCCCC3)cc2)cc1C | -7.68% (inactive) |  |
| [N-]=[N+]=Nc1ccc(C(=O)CSC[C@@H](NC(=O)CC[C@@H](N)C(=O)O)C(=O)NCC(=O)O)cc1 | -18.2% (inactive) |  |
| Cc1sc2nc(SCC(=O)C(C)(C)C)n(Cc3ccco3)c(=O)c2c1C |  | 0.891 µM (active) |
| O=C(Nc1ccc(OC(F)(F)F)cc1)c1n[nH]c(Cn2cncn2)n1 |  | 0.158 µM (active) |
| C[N+](C)(N)CCC[N+](C)(C)N | -12% [at 11.4 µM] (inactive) |  |
| CC1CCCC(n2c(=S)[nH]c3ccccc3c2=O)C1C (stereo unspecified) |  | 7.08 µM (active) |
| OC[C@@H]1O[C@@H](n2cnc3c(NC4CCCC4)ncnc32)[C@@H](O)[C@H]1O | -3.56% (inactive) |  |
| CON(C)C(=O)c1nnc2c3ccccc3n(S(=O)(=O)c3ccc(C)cc3)c2n1 | -0.532% [at 11.4 µM] (inactive) and -0.966% [at 11.4 µM] (inactive) |  |

| SMILES | activity, negative = inhibition | AC50 |
| --- | --- | --- |
| Cc1cc([N+](=O)[O-])c(C)c(Br)c1C |  | 1 µM (active) |
| CN(/C=C/C(=O)C(F)(F)F)Cc1ccccc1 | -22.8% (inactive) |  |
| OCCSCc1ccccc1 | -13% [at 11.4 µM] (inactive) |  |
| Cc1ccc(C(=O)Nc2cc3c(oc2=O)CCCC3=O)cc1 |  | 14.1 µM (active) |
| CC(=O)c1cc(CC=C(C)C)c(O)cc1O |  | 3.55 µM (active) |
| Cc1cc2c(nc1C)CCCN2CC(O)CN1CCCc2nc(C)c(C)cc21 | -4.54% [at 11.4 µM] (inactive) |  |
| Cc1nc(NC(=O)c2ccccc2)sc1-c1csc(Nc2ccc(Cl)cc2Cl)n1 | -19.1% (inactive) |  |
| O=C1C2C3C=CC(C3)C2C(=O)N1/N=C/c1cn(Cc2ccccc2)c2ccccc12 (stereo unspecified) |  | 15.8 µM (active) |
| COc1ccc(OC)c(NC(=O)[C@H]2CC=CC[C@H]2C(=O)O)c1 | -20.7% (inactive) |  |
| CS(=O)(=O)c1ccc([C@H](O)[C@H](CO)NC(=O)C(Cl)Cl)cc1 | -1.73% [at 25.6 µM] (inactive) |  |
| COc1nc(Oc2ccc(/C=N/O)cc2)nc(N(C)C)n1 |  | 0.447 µM (active) |
| O=C(c1ccco1)N1CCC2(CC1)CN(c1ccccc1)C2 | -12.3% (inactive) |  |
| COCCn1c(=O)c(-c2cccs2)nc2cnc(OC)nc21 |  | 2.51 µM (active) |
| COc1ccccc1CNc1ccnc(-c2ccc3c(c2)OCO3)n1 |  | 0.631 µM (active) |
| Cn1c(=O)c2[nH]c(-c3ccc(S(=O)(=O)O)cc3)nc2n(C)c1=O | -17.6% (inactive) |  |
| COc1ccccc1NC(=O)Cn1cncc1-c1ccc([N+](=O)[O-])cc1 | -23.8% (inactive) |  |
| Cc1cc(C)nc(Nc2ncc(O)n2-c2ccccc2)n1 |  | 2.82 µM (active) |
| COC(=O)c1c(C)nc2ccccc2c1C(=O)O | -9.4% (inactive) |  |
| Cc1ccc(C)c(S(=O)(=O)N2CCC(c3nc4c(nnn4Cc4ccc(F)cc4)c(=O)[nH]3)CC2)c1 |  | inactive |
| CCc1cccc2nc3c(c([Si](C)(C)C)c12)Cn1c-3cccc1=O |  | 2.51 µM (active) |
| COc1cc(/C=C\C(=O)N2CCC=CC2=O)cc(OC)c1OC |  | 0.2 µM (active) |

| SMILES | activity, negative = inhibition | AC50 |
| --- | --- | --- |
| CCOC(=O)N1CCN(C(=O)c2ccc(OC)c(OC)c2)CC1 | -0.0485% (inactive) |  |
| COCCn1c(=O)c(CCc2ccccc2)nc2cncnc21 |  | 10 µM (active) |
| CN(C)CC/C=C1\c2ccccc2Sc2ccc(Cl)cc21 |  | 1.58 µM (active) |
| O=C(O)c1nnsc1COCc1ccccc1 | -12.2% [at 11.4 µM] (inactive) |  |
| CN(C)CCSCCO | -14.3% [at 2.29 µM] (inactive) |  |
| O=[N+]([O-])c1ccccc1/C=N/n1c(COc2ccccc2)n[nH]c1=S |  | 2.51 µM (active) |
| COc1ccc(CNC(=O)c2csc(Cc3ccc(OC)cc3)n2)cc1 |  | 14.1 µM (active) |
| COc1ccccc1CN1C(=O)c2ccncc2C1=O |  | 14.1 µM (active) |
| COc1ccc(S(=O)(=O)N2CC3C4C=CC(C4)C3C2)cc1 (stereo unspecified) | -14% (inactive) |  |
| CN(C)c1ccc(-c2cc(Nc3ccc(F)cc3)ncn2)cc1 |  | 0.398 µM (active) |
| COc1ccccc1-c1cc(-n2ccnc2)ncn1 |  | 0.316 µM (active) |
| COc1ccc(-n2ccnc2SCC(=O)Nc2ccccc2)cc1 |  | 12.6 µM (active) |
| O=c1c2ccccc2nc2n1CC/C2=C\c1ccccc1[N+](=O)[O-] |  | 3.16 µM (active) |
| CCc1cc2c(nc1CC)CCN(CC/C(C)=N/O[C@@H]1O[C@H](COC(C)=O)[C@H](OC(C)=O)[C@H](OC(C)=O)[C@H]1OC(C)=O)C2 | 0.132% [at 11.4 µM] (inactive) |  |
| CCN(CC)C(=O)Cn1cnc([N+](=O)[O-])n1 | 5.71% (inactive) |  |
| O=C(NCc1ccccc1)C(c1cccs1)N(Cc1cccs1)C(=O)c1cnccn1 (stereo unspecified) | -3.61% (inactive) |  |
| CC(C)n1c(=O)c2c(O)cc(=O)oc2c2ccccc21 |  | 5.01 µM (active) |
| COc1ccc([C@@H](Nc2ccccn2)c2cc(C(C)(C)C)cc(C(C)(C)C)c2O)cc1 | 1.22% [at 2.29 µM] (inactive) |  |
| CC12CCC(C(=O)Nc3ncc([N+](=O)[O-])s3)(OC1=O)C2(C)C (stereo unspecified) | 0.774% (inactive) |  |
